Each structure is given as a SMILES string. Records with an inconclusive call do not appear. Values without a mark were called inactive. Activity calls are given as the source filed them. Calls follow the shape of the dose curve; as a rule, active = well fitted inhibition curve with a large enough effect; inconclusive = small, poorly fitted or top-dose-only effect; inactive = flat fitted curve, though single readings scatter.
% is scaled to controls: 0 for no effect and ±100 for the full control effect; potency is read from the fitted curve at half-maximal effect.

The nature of this assay: P-glycoprotein substrates identified in KB-8-5-11 adenocarcinoma cell line, qHTS therapeutic library screen (AID 1346987). Also: nearly all actives have a fitted effect of over 65% in size. The following applies: KB-8-5-11 (P-gp overexpressing) viability, CellTiter-Glo, 72 h; series mostly up to 44.5 µM; activity change, negative = cytotoxicity: at the top concentration. From the text: The ATP-binding cassette transporters P-glycoprotein (P-gp) is known to limit brain penetration of many chemotherapy drugs. […] As such, we developed a high-throughput screen (HTS) to identify substrates of P-gp from a series of chemical libraries including the National Center for Advancing Translational Sciences Pharmaceutical Collection NPC, 2,816 compounds), testing a total of 10,804 compounds, most of which have known mechanisms of action. We used the CellTiter-Glo viability assay to test library compounds against the parental KB-3-1 human cervical adenocarcinoma cell line and the colchicine-selected sub-line KB-8-5-11 that over-expresses P-gp. KB-8-5-11 cells were also tested in the presence of a P-gp inhibitor (tariquidar) to assess reversability of transporter-mediated resistance. Of the tested compounds, a total of 90 P-gp substrates were identified including 55 newly identified P-gp substrates. Substrates were confirmed using an orthogonal killing assay against HEK-293 cells transfected with P-gp. As exemplars, we confirmed that […] (cyclin-dependent kinase inhibitor); AT9283, (Janus kinase 2/3 inhibitor); ispinesib (kinesin spindle protein inhibitor); gedatolisib (PKI-587, phosphoinositide 3-kinase/mammalian target of rampamycin inhibitor); GSK-690693 (AKT inhibitor); and KW-2478 (heat shock protein 90 inhibitor) were substrates , and direct ATPase stimulation was assessed. ABCG2 was also found to confer high levels of resistance to AT9283, GSK-690693 and gedatolisib, while ispinesib, AT7519 and KW-2478 were weaker substrates.
The HeLa derivative cell line, KB-3-1, and its colchicine-selected, P-gp-overexpressing subline, KB-8-5-11 were maintained in DMEM with 10% FCS and Pen/Strep with glutamine at 37 degree C in 5% CO2. For KB-8-5-11 cells, colchicine was added to the medium at a concentration of 100 ng/mL. HEK-293 cells transfected with empty vector (pcDNA) or vector containing human ABCB1 (MDR-19) or ABCG2 (R-5) have been described previously (Robey, Lin, Qiu, Chan & Bates, 2011) and were maintained in EMEM supplemented with 10% FCS, Pen/Strep and glutamine with 2 mg/ml G418 to select for the expression of the transporter. Cultures were confirmed to be free of mycoplasma infection using the MycoAlert Mycoplasma Detection Kit (Lonza, Walkersville, MD). For the screen, assay medium was identical to culture medium except for KB-8-5-11 where colchicine was excluded from the medium.
All cell lines were plated into 1536-well plates at 500 cells/well in 5 uL media. Compounds were then pinned in dose-response using a 1536-head pin tool (Kalypsis, San Diego, CA) and plates were incubated at 37 degree C in 5% CO2 for an additional 72 h. CellTiter-Glo reagent (Promega) was dispensed into the wells, incubated for 5 min and luminescence was read on a ViewLux instrument (Perkin-Elmer). Cytotoxic compounds were defined as those that yielded a curve class of -1.1, -1.2, -2.1, -2.2, -2.3, or -2.4, a maximum response of >50% and an AC50 of < 10 uM. Cherry-picked hits from screening analysis were tested with both the KB pair of cell lines, and the pcDNA (empty vector control) and MDR-19 (P-gp overexpressing) pair were tested, in the absence and presence of tariquidar.
In the case of `c1nc(NCC2CCOC2)c2cc(-c3ccc4c(c3)OCO4)ccc2n1` (stereo not given), the “activity change, negative = cytotoxicity” value is -6.67%.
`N#Cc1c2nc3ccccc3nc2n2ccc(NC(=O)c3cccs3)cc12`: the Potency is 20.6 µM (active).
Take `S=c1ssc2c1CCC2`: the result was inactive.
With `O=C1NC(=O)/C(=C\c2ccc3c(c2)OC(F)(F)O3)S1`, the “activity change, negative = cytotoxicity” value is -21.1%.
For `Cc1nc(CN(C)c2ncnc3ccc(-c4ccc5c(c4)OCO5)cc23)cs1`, the Potency was 20.6 µM (active).
Take `CS(=O)(=O)c1ccc([C@@H](C[C@H]2CCC(=O)C2)C(=O)Nc2cnccn2)cc1Cl`: the “activity change, negative = cytotoxicity” value was -7.63% [at 93.4 µM].
As for `COc1cc(Br)c(C[N+]2(CCOCCC3CCC4CC3C4(C)C)CCOCC2)cc1OC` (stereo not given), the “activity change, negative = cytotoxicity” value is -0.652%.
As for `CCN(CC)CCNc1ccc2ncn3c4ccc(O)cc4c(=O)c1c23`, the Potency is 1.3 µM (active).
Take `CN1C/C=C/CCOc2cccc(c2)-c2ccnc(n2)Nc2cccc(c2)C1`: the Potency is 0.231 µM (active).
As to `Cc1ccc(NS(=O)(=O)c2cc3c(cc2N[C@@H](C)CO)NC(=O)CC3)cc1Cl`, the “activity change, negative = cytotoxicity” value is 0.888%.
For the compound `CN1CCN(CCC=C2c3ccccc3Sc3ccc(S(=O)(=O)N(C)C)cc32)CC1`, the Potency is 23.1 µM (active).
With `CCCCCCCCCCCCCCCCSCC(COC)COP(=O)([O-])OCC[N+](C)(C)C` (stereo not given), the “activity change, negative = cytotoxicity” value is -24.6%.
Same read-out and setting: with `CCOC(=O)N1CCN(C(=O)Cn2sc3nc(C)cc(C)c3c2=O)CC1` the figure was 1.11%; with `CSC(Cc1ccc(Cl)cc1)C(=O)Nc1ccc(Cl)cc1C(=O)O` (stereo not given), -7.77%.
With `Cc1cc2ncc(-c3ccccc3)nc2cc1C`, the “activity change, negative = cytotoxicity” value was -2.3%.
For the compound `C[C@@]1(F)[C@H](O)[C@@H](CO)O[C@H]1n1ccc(N)nc1=O`, the “activity change, negative = cytotoxicity” value was 1.05%.
For the compound `O=C(O)c1c[nH]c2c(ccc3ccccc32)c1=O`, the “activity change, negative = cytotoxicity” value is -5.41%.
As for `Nc1nc(N)c2nc(-c3cccc(O)c3)cnc2n1`, the Potency was 7.31 µM (active).
`Cc1cc(Nc2cc(C)c(C#N)c(NC(C)CCCC(C)(C)O)n2)n[nH]1` (stereo not given): the Potency is 1.3 µM (active).
Take `C[C@@H]1CCNC(=O)c2cc3ccc(C(=O)Nc4nc5ccccc5n4CCCN(C)C)cc3n21`: the “activity change, negative = cytotoxicity” value was 3.4%.
Still for that read-out and setting: with `COc1ccc2cc1Oc1ccc(cc1)CC1c3cc(c(OC)cc3CCN1C)Oc1c(OC)c(OC)c(OC)c3c1C(C2)N(C)CC3` (stereo not given) the figure was 4.14% [at 17.3 µM].
Take `C=C(C)C(=O)O[C@H]1[C@H]2C(=C)C(=O)O[C@@H]2C[C@@H](C)/C=C\C(=O)[C@](C)(O)[C@@H]1OC(C)=O`: the Potency was 2.82 µM (active).
Take `C=CCN(/C=C1\C(=O)OC(COC)C2(C)C1=C(O)C(=O)C1=C2C(OC(C)=O)CC2(C)C(=O)CCC12)CC=C` (stereo not given): the “activity change, negative = cytotoxicity” value is -19%.
On to `CN1CCCN(C(=O)c2cccc(-c3ccc(/C=C4\C(=O)Nc5ccc(Cl)cc54)o3)c2)CC1`, for which the Potency was 9.2 µM (active).
With `NC(=O)c1ncn(C2O[C@H](CO)[C@@H](O)[C@H]2O)c1N` (stereo not given in full), the call was inactive.
Turning to `COc1cccc(NC[C@@H](O)Cn2c3ccc(Br)cc3c3cc(Br)ccc32)c1`, the Potency is 23.1 µM (active).
Regarding `O=C(O)c1ccc2c3c1cccc3c(=O)n1c3ccccc3nc21`, the “activity change, negative = cytotoxicity” value was 2.56%.
With `Cc1cc(Nc2nn(-c3ccccc3)c(=O)c3ccccc23)n[nH]1`, the Potency is 11.6 µM (active).
For the compound `NC(=Nc1ccc(CCNCc2cccc(Cl)c2)cc1)c1cccs1`, the Potency is 23.1 µM (active).
As to `Cn1cc(C2=C(c3cn(CCCSC(=N)N)c4ccccc34)C(=O)NC2=O)c2ccccc21`, the compound was classed as inactive.
`C[C@@H](Nc1cc(F)cc(F)c1)c1cc(C(=O)N(C)C)cc2c(=O)cc(N3CCOCC3)oc12`: the “activity change, negative = cytotoxicity” value is 0.0672%.
Consider `COc1cc2ncnc(Sc3nnc(C)s3)c2cc1OC`, for which the Potency was 16.4 µM (active).
Turning to `COc1cc(O)c2c(=O)c(O)c(-c3ccc(O)c(O)c3)oc2c1`, the “activity change, negative = cytotoxicity” value is -16%.
Same read-out and setting: the result for `CSc1cc2c(s1)c1cnn(Cc3ccccc3F)c(=O)c1n2C` reads 2.63%; that for `Cc1ccc(Cl)cc1NC(=O)c1nc[nH]c1C(=O)Nc1nc2ccccc2[nH]1`, 2.78%.
As for `O=C(Nc1cccc(Nc2nccc(Nc3cccc(C(F)(F)F)c3)n2)c1)C1CC1`, the Potency is 5.8 µM (active).
For the compound `CN(C)C(=O)c1cc2cnc(Nc3ccc(N4CCNCC4)cn3)nc2n1C1CCCC1`, the “activity change, negative = cytotoxicity” value is -6.9%.
Consider `Cc1cn(C2OC(CO)C(O)C2F)c(=O)[nH]c1=O` (stereo not given), for which the compound was called inactive.
`O=C1/C(=C/c2ccc(O)c(O)c2)Oc2ccccc21`: the “activity change, negative = cytotoxicity” value is -29.2%.
In the case of `COc1cc(N2CCN(C(C)=O)CC2)ccc1Nc1ncc(Cl)c(Nc2ccc(N3CCN(C(C)=O)CC3)cc2OC)n1`, the Potency was 20.6 µM (active).
